Hits are enriched below; roughly 4.1% of the tested compounds scored in any of these assays.
hcDAF12 agonist: H. contortus DAF-12 activation, primary screen. HEK293 hcDAF-12 lit1-tk-luc reporter, luminescence; 0% DMSO, 100% Δ7-dafachronic acid. activation, % at 6.8 µM. 370,000 tested, 1.4% active;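 active means activation above the mean of all tested compounds plus 3 SD, cut at about 5.5% in these data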
ssDAF-12 act: activators of S. stercoralis DAF-12 nuclear receptor | HEK293 ssDAF-12/GRIP1 lit1-tk-luc reporter, luminescence; % of 3 µM dafachronic acid response | activation, % at 6.8 µM | 370,000 tested, 1% active | AID 652126;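 active means activation above the mean over all tested compounds plus 3 SD, cut at about 0.9% in these data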
hgDAF12 agonist: hgDAF-12 agonism, primary luciferase screen | 370,000 tested, 1.8% active | activation, % at 6.8 µM | HEK293 GAL4-hgDAF12 UAS-luciferase reporter, agonist luminescence; normalized to butyrate control | AID 687014;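 active means activation above a cutoff set at the mean of all screened compounds plus 3 SD, cut at about 10% in these data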
DAX1 inh-1: NR0B1 (DAX1) inhibition; P51843; HEK293 Gal4-DAX1 luciferase reporter, luminescence; 340,000 tested, 0.99% active; AID 504766; inhibition, % at 6.75 µM;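 active means inhibition above the mean over all tested compounds plus 3 SD, cut at about 4.2% in these data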;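 further: inhibition shows as a rise in luminescence from relieved DAX1 repression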
Target sequence (P51843 207-470 limits assumed): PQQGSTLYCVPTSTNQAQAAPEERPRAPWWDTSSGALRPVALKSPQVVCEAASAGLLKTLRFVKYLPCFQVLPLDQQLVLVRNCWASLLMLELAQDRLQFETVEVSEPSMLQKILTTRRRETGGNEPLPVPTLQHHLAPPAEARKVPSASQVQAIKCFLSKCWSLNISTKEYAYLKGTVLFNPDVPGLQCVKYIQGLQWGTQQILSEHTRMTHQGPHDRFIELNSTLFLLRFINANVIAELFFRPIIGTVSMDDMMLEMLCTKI
DAX1 inh-2: inhibitors of DAX1 repression of SF-1 activated StAR promoter; HEK293T StAR-luciferase reporter, SF-1/DAX-1 repression relief; inhibition, % at 6.8 µM; 370,000 tested, 1.1% active; AID 652010;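 active means inhibition above the mean over all tested compounds plus 3 SD, cut at about 3.6% in these data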;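 further: higher inhibition means more luminescence from relief of DAX-1 repression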
Of the large screens only hits and unclear results are named; the others gave an inactive call.

C=CCn1c(COc2ccc(OC)cc2)nnc1SCn1nnc2ccccc2c1=O	ssDAF-12 act 6.3
CCOc1ccc(CCNC(=O)c2cc3ccsc3n2C)cc1OC	none (no result: DAX1 inh-1)
Cc1cc2c(cc1C)CN(c1ccccc1)C2	hgDAF12 agonist 12
COC(=O)[C@H](Cc1ccccc1)N1Cc2ccccc2Oc2cc(Br)ccc2S1(=O)=O	none (no result: DAX1 inh-1)
C=CCN1[C@H](C#N)[C@@H](c2ccc(C#Cc3cccnc3)cc2)[C@H]1CO	none (no result: DAX1 inh-1)
c1ccc2oc(SCc3cn4ccccc4n3)nc2c1	hcDAF12 agonist 5.9, DAX1 inh-2 3.7
CC1(N2CCCCC2)C(=O)c2ccccc2C1=O	ssDAF-12 act 1.0
CCOC(=O)C(C)Sc1ccc2nnc(CCNS(=O)(=O)c3ccccc3)n2n1 (configuration not stated)	DAX1 inh-1 5.8
CC1CCC/C(=N\NS(=O)(=O)c2ccccc2)C1 (configuration not stated)	none
COc1ccc(C(=O)Nc2ccccc2C(=O)Nc2cc(C)ccn2)cc1	none
Cc1ccc(CNC(=O)CCCOc2cc(=O)n(C)c3ccccc23)o1	DAX1 inh-1 6.4
COc1ccc(-n2c(Cc3cccn3C)nnc2SCC(=O)N2CCOCC2)cc1	none
CCOC(=O)N/N=C\C=C\c1ccc2c(c1)OCO2	DAX1 inh-1 5.2
C/C(=N\NC(=O)c1sccc1C)c1cccnc1	DAX1 inh-2 4.2
CN1Cc2nnn(Cc3ccccc3)c2-c2cc(N3CCCC3)ccc2S1(=O)=O	none (no result: DAX1 inh-1)
O=C(OC12CCCN(C1)/C(=C/c1ccncc1)C2)c1cccc(F)c1 (configuration not stated)	none (no result: DAX1 inh-1)
Cc1ccc(SCC(=O)N2CCN(c3ccccn3)CC2)cc1	none
COC(=O)[C@H](NC(=O)c1cc([C@@H](NC(=O)OC(C)(C)C)C(C)C)sc1N)C(C)C	none (no result: DAX1 inh-1)
COc1ccc(NC(=O)Cc2cccs2)c(OC)c1	hgDAF12 agonist 10.5
O=C(/C=C/c1cccs1)Nc1ccc(N2CCOCC2)c(S(=O)(=O)Nc2cc(Cl)ccc2Cl)c1	hcDAF12 agonist 5.7
CCOC(=O)N1CCC(n2c(SCC(=O)NCCC3=CCCCC3)nc3ccccc3c2=O)CC1	DAX1 inh-1 4.4
CC1(C)CC(N=c2cc(-c3ccccc3)oc3ccc(Cl)cc23)CC(C)(C)N1	DAX1 inh-1 5.9
O=S1(=O)CCC(NCC2CCCO2)C1 (configuration not stated)	DAX1 inh-1 7.4
CC(C)C[C@H](NC1(C(=O)NC2CCCCC2)CCN(C(=O)OC(C)(C)C)CC1)C(=O)NCCc1c[nH]c2ccccc12	none (no result: DAX1 inh-1, DAX1 inh-2)
CCn1c(C(C)NC(C)=O)nc2ccccc21 (configuration not stated)	hgDAF12 agonist 12
O=C(CCc1nc2ccccc2c(=O)[nH]1)N1CCCc2ccccc21	hcDAF12 agonist 5.6, ssDAF-12 act 1.3
CCn1cc(CN2CCN(Cc3ccc(C)o3)C(CCO)C2)c2ccccc21 (configuration not stated)	hcDAF12 agonist 5.6
COC(=O)[C@]12C=CCN1[C@H](c1ccccc1)c1c(c3ccccc3n1S(=O)(=O)c1ccc(C)cc1)C2	none (no result: DAX1 inh-1)
CCOC(=O)/C=C/c1ccc2oc3ccccc3c(=O)c2c1	ssDAF-12 act 2.0
COc1ccc2nc3cc(Cl)ccc3c(Nc3ccc(O)c(CN4CCN(C)CC4)c3)c2c1	DAX1 inh-1 4.3
CCN1C(Nc2ccccc2)=NC[C@@H]1CC(C)C	none
Cc1c(S(=O)(=O)N2CCCCC2)c(=O)n(C)c(=O)n1C	DAX1 inh-1 4.3
COc1ccccc1NC(=S)NC(=O)CCc1ccccc1	none
Cc1cccc(OCC(=O)Nc2ccc3c(c2)nc(CCN2CCC(C)CC2)n3C)c1	none
CNC(=O)C[C@@H]1CC[C@@H]2[C@H](COc3ccc(NC(=O)c4cccc(F)c4)cc3C(=O)N2C)O1	none (no result: DAX1 inh-1)
CCOC(=O)C(c1ccccc1)C(Nc1ccc(Cl)c(Cl)c1)c1ccccn1 (configuration not stated)	ssDAF-12 act 1.0 (no result: DAX1 inh-1)
N/C(=N\c1nc2ccccc2o1)NC(=O)/C=C/c1ccccc1	none
O=c1c2cc(Cl)ccc2nc(-c2ccc(Cl)c(Cl)c2)n1O	DAX1 inh-1 4.5
O=C(Cc1ccccc1)NC1CCCCN(Cc2ccc(Cl)cc2)C1=O (configuration not stated)	none (no result: DAX1 inh-1)
CCCNC(=O)C[C@H]1CC[C@H]2[C@@H](COc3ccc(NC(=O)c4cncs4)cc3C(=O)N2C)O1	none (no result: DAX1 inh-1)
O=C(Nc1cccc2ccccc12)c1ccc([N+](=O)[O-])cc1	none
COCCOC(=O)C1=C(N)OC2=C(C(=O)CC(C)(C)C2)C1c1ccncc1 (configuration not stated)	DAX1 inh-1 5.3
CCOC(=O)[C@@]12CCC3=C1N(CCC3)C(=O)[C@H](CC(=O)NCCCOC)C2	none (no result: DAX1 inh-1)
CC(C)CC(=O)NC(=S)Nc1cccc(NC(=O)c2ccccc2)c1	DAX1 inh-1 7.3
CCn1c(Cc2cccs2)nnc1SCC(=O)Nc1ccc(Cl)cc1C	none (no result: DAX1 inh-1)
CC(=O)c1cnc(Nc2ccc(C)cc2)s1	DAX1 inh-1 4.7
O=C(CN1C(=O)NC2(CCCC2)C1=O)Nc1nc2ccccc2s1	hcDAF12 agonist 5.8
CC(=O)Nc1ccc(C=NNc2nnc(NN=Cc3ccc(NC(C)=O)cc3)c3ccccc23)cc1	none
O=C(Nc1ccc2c(c1)CCC2)c1c(F)cccc1Cl	none
CC1CCCN(C(=O)CSc2nnc(-c3cccs3)o2)C1 (configuration not stated)	hgDAF12 agonist 12
CCOC(=O)[C@]12CCCC3=C1N(CCC3)C(=O)[C@@H](CC(=O)N1CCCCC1)C2	none (no result: DAX1 inh-1)
Cc1ccccc1N(CC(=O)N/N=C/c1ccc(F)cc1)C(=O)c1ccccc1	ssDAF-12 act 0.9
N#CCCN1CCN(S(=O)(=O)c2ccc(S(=O)(=O)NCc3ccccc3)cc2)CC1	DAX1 inh-1 5.4
CN1C(=O)c2cc(NC(=O)c3ccc(F)cc3)ccc2OC[C@H]2O[C@H](CC(=O)NC3CCC3)CC[C@H]21	none (no result: DAX1 inh-1)
O=C(Nc1nc2ccsc2c(=O)s1)c1ccc(F)cc1Cl	DAX1 inh-1 7.8
O=C(Nc1nc2ccc(F)cc2s1)c1ccc(N2CCCC2=O)cc1	DAX1 inh-2 4.2
COC(=O)c1cc(C(C)=O)c(C)[nH]c1=O	DAX1 inh-1 5.9
CC(=O)/C(=N\Nc1ccccc1)Sc1nnc(-c2ccccc2)n1-c1ccccc1	none
COc1ccc(-c2nc3c4ccccc4ccn3c2Cc2ccsc2)cc1OC	hcDAF12 agonist 6.4 (no result: DAX1 inh-1)
CCN(CC)c1ccc(NC(=O)Nc2ccccc2)cc1	hgDAF12 agonist 12
O=C(NCC1CCN(C(=O)C(=O)c2cc3ccccc3o2)CC1)c1cc(C(F)(F)F)cc(C(F)(F)F)c1	none (no result: DAX1 inh-1)
